This assay is described as follows: NCI Yeast Anticancer Drug Screen. Data for the rad14 strain (AID 159).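 Further: 0% = growth of vehicle-treated control cultures.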 The conditions noted are these: S. cerevisiae rad14 strain growth inhibition, stronger effect = higher value. How it is done: Growth inhibition of yeast strains with defined genetic alterations is measured as a screen for potential anti-cancer activity. Selected strains with alterations in DNA damage repair or cell cycle control were exposed to compounds and growth inhibition was measured relative to vehicle treated controls. The strain used in this assay is rad14

Compounds without any hit were thinned out: in the full panel of roughly 79,000, 15% have a hit. Activity calls are given as the source filed them. No stated cut-off is given here; in the data, active means growth inhibition above about 70%; inactive means the rest.

Consider `CC(C)S(=O)(=O)/C=C\S(=O)(=O)C(C)C`, for which the growth inhibition is -3% (inactive) (at 1.2 µM); 9% (inactive) (at 3.7 µM); 36% (inactive) (at 11.0 µM); 55% (inactive) (at 33.0 µM); 99% (active) (at 100.0 µM).
As to `O=C(C#Cc1ccccc1)/C=C/c1ccccc1`, the growth inhibition was -1% (inactive) (at 1.2 µM); 12% (inactive) (at 3.7 µM); 10% (inactive) (at 11.0 µM); 82% (active) (at 33.0 µM); 96% (active) (at 100.0 µM).
Take `ClCCCOc1c(Cl)cc(Cl)cc1Cl`: the growth inhibition is, setting by setting: (at 1.2 µM) -4% (inactive); (at 3.7 µM) 2% (inactive); (at 11.0 µM) 5% (inactive); (at 33.0 µM) 1% (inactive); (at 100.0 µM) 13% (inactive).
On the same counts, the results for `COc1ccc(C(C)c2cc3c(cc2OC(C)O)OCO3)cc1` (stereo not given) are -1% (inactive), -2% (inactive), -1% (inactive), 4% (inactive) and 69% (inactive).
As to `COc1cc(OC)c(CSCC(NC(=O)OCC2c3ccccc3-c3ccccc32)C(=O)O)c(OC)c1` (stereo not given), the growth inhibition reads like this: (at 1.2 µM) -2% (inactive); (at 3.7 µM) 10% (inactive); (at 11.0 µM) 68% (inactive); (at 33.0 µM) 96% (active); (at 100.0 µM) 99% (active).
In the case of `OC1(c2ccccc2)C2CC=CC2C1(c1ccccc1)c1ccccc1` (stereo not given), the growth inhibition was -3% (inactive) (at 1.2 µM); 4% (inactive) (at 3.7 µM); 6% (inactive) (at 11.0 µM); 0% (inactive) (at 33.0 µM); 19% (inactive) (at 100.0 µM).
Regarding `Cc1ccc(C)c(C(=N)c2ccccc2Cc2ccccc2)c1`, the growth inhibition by setting is: (at 1.2 µM) 0% (inactive); (at 3.7 µM) 31% (inactive); (at 11.0 µM) 52% (inactive); (at 33.0 µM) 93% (active); (at 100.0 µM) 98% (active).
For the compound `Cc1ccc([N+](=O)[O-])c2c(NCCC[N+](C)(C)[O-])c3ccccc3nc12`, the growth inhibition (at 1.2 µM) was 11% (inactive); the growth inhibition (at 3.7 µM) was 15% (inactive); the growth inhibition (at 11.0 µM) is 43% (inactive); the growth inhibition (at 33.0 µM) was 91% (active); the growth inhibition (at 100.0 µM) was 96% (active).

The values above are taken from PubChem BioAssay (NCI).
